Test results: PubChem BioAssay (NCI)
The panel holds about 83,000 compounds, 20% with a hit somewhere; the sample as a whole holds those more often.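 Percent growth is the endpoint: 0 to 100 indicates growth inhibition (40 means 60% inhibition), 0 means no net growth, and negative values indicate cell death.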 Unmarked numbers belong to inactive results. Calls of active or inactive are those of the source. How the source made its calls: active means growth percent below 10; inactive means the rest.

Key:
Experiment in all cases: NCI-60 one-dose screen, 48 h (100 = growth as untreated, 0 = no growth, -100 = all killed)
Conditions in all cases: 10 µM unless noted
[1] = system: HCT-15 colon
[2] = system: HT29 colon
[3] = system: SNB-75 CNS
[4] = system: SNB-19 CNS
[5] = system: U251 CNS
[6] = system: PC-3 prostate
[7] = system: SK-MEL-5 melanoma
[8] = system: UACC-62 melanoma
[9] = system: LOX IMVI melanoma
[10] = system: SK-MEL-28 melanoma
[11] = system: SK-MEL-2 melanoma
[12] = system: EKVX NSCLC
[13] = system: SN12C renal
[14] = system: UO-31 renal
[15] = system: TK-10 renal
[16] = system: ACHN renal
[17] = system: CAKI-1 renal
[18] = system: A498 renal
[19] = system: CCRF-CEM leukemia
[20] = system: MOLT-4 leukemia

Structure (SMILES)	growth [1]	growth [2]	growth [3]	growth [4]	growth [5]	growth [6]	growth [7]	growth [8]	growth [9]	growth [10]	growth [11]	growth [12]	growth [13]	growth [14]	growth [15]	growth [16]	growth [17]	growth [18]	growth [19]	growth [20]
CC(=O)N1N=C(c2ccc(Nc3nc(Nc4ccccc4)nc(Nc4ccccc4)n3)cc2)CC1c1ccccc1 (stereo not given)	87%	103%	90.8%	84.3%	92.6%	80.5%	78.4%	91%	89.4%	111%	58.6%	79.7%	99.6%	73.5%	87.7%	93.5%	90.2%	82.4%	68.2%	75.1%
COC12C=C/C(=C(/C(=O)OCc3ccncn3)C(=O)CCCCCCCCC3(OC)C=C/C(=C(/C(=O)OCc4ccncn4)C(=O)CCCCCCCC1)O3)O2	-28.5% (active)	12.5%	48.7%	7.75% (active)	0.453% (active)	-36.7% (active)	-88.1% (active)	-47.4% (active)	-54.8% (active)	-19.2% (active)	11.6%	-15.5% (active)	-10.7% (active)	-50.7% (active)	9.83% (active)	-74.8% (active)	-28.4% (active)	-86.3% (active)	-15.2% (active)	-7.71% (active)
CN(/C(N)=N/N=C/c1c2ccccc2cc2ccccc12)C1CCCCC1	25.5%	17.9%	57.2%	71.5%	48.3%	36.7%	12.1%	47.6%	31.3%	48.8%	85.8%	50.5%	54.7%	33.5%	59.3%	52.7%	46.5%	50.3%	29.1%	14.2%
C#CCOc1cccc(Nc2ncnc3cc(NC(=O)C=C)ccc23)c1	7.73% (active)	1.75% (active)	24.7%	33.8%	33.1%	24.2%	8.74% (active)	9.66% (active)	3.54% (active)	49%	25.3%	32.5%	13.2%	16.8%	-12.6% (active)	17.2%	16%	26.8%	2.9% (active)	7.88% (active)
Cc1ccc(-c2nc(N3CCCNCC3)c3oc(-c4ccc(C)cc4)nc3n2)cc1	-72.9% (active)	-87.1% (active)	97.7%	58.2%	-92.4% (active)	-89.5% (active)	88.1%	92%	-79.3% (active)	89.8%	105%	116%	59.1%	62.6%	-1.53% (active)	-77.1% (active)	108%	101%	-72.1% (active)	-66% (active)
CS(=O)(=O)Nc1cc(-c2ccc3ncnc(Nc4ccc5c(cnn5Cc5cccc(F)c5)c4)c3c2)cnc1Cl	46.9%	5.83% (active)	-13.9% (active)	22.2%	9.46% (active)	10.9%	-68.3% (active)	-8.95% (active)	-44.8% (active)	-12.6% (active)	-42% (active)	4.57% (active)	3.84% (active)	15.7%	-15.9% (active)	18.4%	-27.9% (active)	-48.7% (active)	12.7%	-10% (active)
CCCNC(=O)Nc1ccc2cc3ccc(NC(=O)NCCC)cc3nc2c1	94.5%	98.5%	71.7%	68.1%	61.2%	81.5%	81.8%	91.5%	72.2%	81.9%	84.7%	97.8%	94.5%	76.1%	115%	78.1%	104%	71.4%	47.4%	84.8%
c1ccc2cc(C[n+]3ccn(CCCCCCCCCCn4cc[n+](Cc5ccc6ccccc6c5)c4)c3)ccc2c1	50.5%	-32.5% (active)	-1.15% (active)	22.8%	11.7%	7.04% (active)	-56.4% (active)	16.9%	-53.9% (active)	20.6%	-39.4% (active)	13.7%	4.24% (active)	77.5%	15.1%	52.2%	74.7%	9.69% (active)	-4.14% (active)	-43.6% (active)
